# Results as given in ChEMBL document CHEMBL4808148, “HDAC6 screening dataset using tau-based substrate in an enzymatic assay yields selective inhibitors and activators” (2021).
# The whole screen tested about 5,600 compounds, of which about 390 (7%) showed an effect of 50% or more. This is one part of a sample in which strong results are shown more often than they occur.
# Biological target: T1, Protein deacetylase HDAC6 (Homo sapiens) (UniProt Q9UBN7)
# T1 sequence (whole entry): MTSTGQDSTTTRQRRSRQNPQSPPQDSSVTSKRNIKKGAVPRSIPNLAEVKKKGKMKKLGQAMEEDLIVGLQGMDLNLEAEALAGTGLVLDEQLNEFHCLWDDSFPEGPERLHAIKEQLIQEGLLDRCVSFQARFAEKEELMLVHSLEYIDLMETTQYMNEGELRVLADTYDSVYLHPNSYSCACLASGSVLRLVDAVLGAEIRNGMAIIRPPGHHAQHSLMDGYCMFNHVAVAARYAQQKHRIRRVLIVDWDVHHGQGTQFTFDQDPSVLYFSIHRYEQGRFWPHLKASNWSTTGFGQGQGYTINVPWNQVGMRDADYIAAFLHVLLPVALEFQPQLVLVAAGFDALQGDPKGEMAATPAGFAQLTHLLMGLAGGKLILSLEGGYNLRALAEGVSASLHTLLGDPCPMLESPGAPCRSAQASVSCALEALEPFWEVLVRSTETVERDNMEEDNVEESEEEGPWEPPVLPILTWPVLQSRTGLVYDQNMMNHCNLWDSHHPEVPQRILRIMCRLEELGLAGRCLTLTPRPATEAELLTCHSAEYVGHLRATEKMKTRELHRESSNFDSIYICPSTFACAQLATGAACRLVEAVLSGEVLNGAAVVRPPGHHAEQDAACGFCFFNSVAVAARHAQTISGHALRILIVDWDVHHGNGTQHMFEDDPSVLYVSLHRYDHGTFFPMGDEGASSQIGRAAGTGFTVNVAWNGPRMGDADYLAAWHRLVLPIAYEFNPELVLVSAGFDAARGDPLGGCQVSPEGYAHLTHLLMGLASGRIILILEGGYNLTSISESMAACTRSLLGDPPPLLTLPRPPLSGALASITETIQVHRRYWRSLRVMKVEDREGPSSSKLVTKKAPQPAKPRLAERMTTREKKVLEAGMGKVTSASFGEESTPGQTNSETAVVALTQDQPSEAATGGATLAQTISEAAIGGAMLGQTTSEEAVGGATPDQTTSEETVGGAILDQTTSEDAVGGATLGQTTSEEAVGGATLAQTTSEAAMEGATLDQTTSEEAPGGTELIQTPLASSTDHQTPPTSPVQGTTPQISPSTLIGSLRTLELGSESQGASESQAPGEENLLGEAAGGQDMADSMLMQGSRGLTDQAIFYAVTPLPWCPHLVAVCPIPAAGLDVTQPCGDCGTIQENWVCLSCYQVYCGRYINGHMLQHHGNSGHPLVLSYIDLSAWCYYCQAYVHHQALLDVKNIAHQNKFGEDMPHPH
# Conditions: at 10 µM
row,SMILES,inhibition [%]
1,CN1CC[C@@]2(C)c3cc(OC(=O)Nc4ccccc4)ccc3N(C)[C@@H]12,54
2,O=C1C[C@@H](c2ccc(O)cc2)Oc2cc(O)cc(O)c21,73.8
3,Fc1ccc(C(c2ccccc2)(c2ccccc2F)n2ccnc2)cc1 (stereo not drawn),-9.89
4,NC(=O)Cc1cccc(C(=O)c2ccccc2)c1N,48.4
5,CCN1CCCC(OC(=O)C(c2ccccc2)c2ccccc2)C1 (stereo not drawn),-1.02
6,Cc1c(C(=O)Nc2ccc(N3CCC(N4CCOCC4)CC3)c(C#N)c2)cnn1-c1ccc(Cl)cc1,9.57
7,CN1CCN(Cc2ccc(Nc3ncc(Cl)c(Nc4ccccc4S(=O)(=O)N(C)C)n3)cc2)CC1,5.09
8,C[C@@]1(O)[C@H](O)[C@@H](CO)O[C@H]1n1cnc2c(NC3CCCC3)nc(Cl)nc21,-7.46
9,C[C@]12CC[C@@H]3c4ccc(O)cc4CC[C@H]3[C@@H]1[C@@H](O)[C@@H](O)[C@@H]2O,5.04
10,C[C@]12CC[C@H]3[C@@H](CCC4=CC(=O)CC[C@@]43C)[C@@H]1CC[C@@H]2C(=O)CO,32.2
11,CS(=O)(=O)c1ccc(-c2cnc(N)c(C(=O)Nc3ccccc3)n2)cc1,6.2
12,CCOC(=O)[C@@](C)(N)Cc1ccc(O)c(O)c1,35
13,CO[C@@H]1[C@H](O)[C@@H](CO)O[C@H]1n1cnc2c(NC3CCCCC3)ncnc21,13.2
14,CCc1c(C(=O)C(N)=O)c2c(OCC(=O)O)cccc2n1Cc1ccccc1,20
15,CCOC(=O)[C@@H](C)Oc1ccc(Oc2nc3ccc(Cl)cc3o2)cc1,14.5
16,O=C(NC1(c2ccccc2)CC1)c1c(CN2CCC(N3CCCCC3)CC2)c(-c2cccc(C(F)(F)F)c2)nc2cc(Br)ccc12,35.2
17,C[C@H](N)C(=O)NCC(=O)N[C@H]1CSSC[C@@H](C(=O)O)NC(=O)[C@H](CO)NC(=O)[C@H]([C@@H](C)O)NC(=O)[C@H](Cc2ccccc2)NC(=O)[C@H]([C@@H](C)O)NC(=O)[C@H](CCCCN)NC(=O)[C@H](Cc2c[nH]c3ccccc23)NC(=O)[C@H](Cc2ccccc2)NC(=O)[C@H](Cc2ccccc2)NC(=O)[C@H](CC(N)=O)NC(=O)[C@H](CCCCN)NC1=O,15.2
18,Nc1ccc(C(=O)OCC(O)CO)cc1 (stereo not drawn),14.1
19,CC1(C)CCC(C)(C)c2cc(Cn3cccn3)c(/C=C/c3ccc(C(=O)O)cc3)cc21,-7.51
20,C#CC[C@H](c1nc2cc(Cl)ccc2c(=O)n1Nc1ccccc1)N(CCCN)C(=O)c1cccc(Cl)c1F,11.7
21,O=C(Nc1cccc(Cl)c1)c1ccccn1,104
22,Oc1cccc(Nc2ccc(Nc3cccc(O)c3)nn2)c1,79.8
23,Oc1ccc2ccccc2c1,57.1
24,Nc1nc(OCc2cc(Br)cs2)c2[nH]cnc2n1,65.4
25,COc1cc(CN2CCN(c3ccc(F)cc3)CC2)cc(OC)c1OC,16.8
26,CC1(C)CC[C@]2(C(=O)O)CC[C@]3(C)[C@H](C(=O)C=C4[C@@]5(C)C=C(C#N)C(=O)C(C)(C)[C@@H]5CC[C@]43C)[C@@H]2C1,11.2
27,N=C(Nc1ccccc1)c1cccs1,37.1

row,SMILES,inhibition [%]
1,COc1cccc(CN2C[Si](C)(C)O[Si](C)(C)C2)c1,9.47
2,CCC(C)c1ccc(NC(=O)Cn2cnc3c2c(=O)n(C)c(=O)n3C)cc1 (stereo not drawn),18.1
3,COc1cc(O)cc([C@@H]2CC(=O)c3c(O)cc(O[C@@H]4O[C@H](CO)[C@@H](O)[C@H](O)[C@H]4O[C@@H]4O[C@@H](C)[C@H](O)[C@@H](O)[C@H]4O)cc3O2)c1,5.67
4,O=C(NNc1ccccc1)c1ccncc1,19
5,O=C(O)c1ccc(-c2ccc3cc(C45CC6CC(CC(C6)C4)C5)c(O)cc3c2)cc1,-6.28
6,COC(=O)c1ccc(N2CCN(C)CC2)c(NC(=O)c2cccc(OC)c2)c1,5.02
7,CS(=O)(=O)c1ccc(Cn2c3c(c4cc(F)cc(F)c42)CCCC3CC(=O)O)cc1 (stereo not drawn),-7.09
8,CSCC[C@H](NC(=O)[C@H](Cc1ccccc1)NC(=O)CNC(=O)CNC(=O)[C@@H](N)Cc1ccc(O)cc1)C(=O)O,-7.67
9,Cc1c(F)cc(C(=O)NC2CC2)cc1-c1c(F)cn2c(C(C)(C)C)nnc2c1F,-2
10,Oc1ccccc1,7.92
11,CCCCN(CCCC)C(=O)CN1C[C@H](c2ccc3c(c2)OCO3)[C@@H](C(=O)O)[C@@H]1c1ccc(OC)cc1,34.1
12,O=C(Oc1ccccc1)c1ccccc1O,77.2
13,Nc1c(S(=O)(=O)O)cc(Nc2cccc3ccccc23)c2c1C(=O)c1ccccc1C2=O,30.6
14,O=C(Nc1ccc(Cl)cc1)Nc1ccc(Cl)c(Cl)c1,52.2
15,CC(C)OC(=O)Nc1cccc(Cl)c1,81
16,COc1ccc(-n2nc3c4c([nH]cc-3c2=O)CCCCC4)cc1,40.9
17,CCC(CC)n1ccc2c(C(=O)NCc3c(C)cc(C)[nH]c3=O)cc(C#N)cc21,15.2
18,N=C1CCCN1Cc1[nH]c(=O)[nH]c(=O)c1Cl,55.5
19,CN1[C@@H]2CC[C@H]1C[C@@H](OC(=O)N1Cc3ccccc3NC1=O)C2,-7.98
20,O=C(O)CCCCCCNC1c2ccccc2CCc2ccccc21,0.36
21,CN(C)[C@@H](CCOc1cccc2ccccc12)c1ccccc1,53
22,COc1ncc(-c2ccc3c(Nc4cc(Oc5cc(F)cc(F)c5)cc(C(=O)O)c4)c(S(=O)(=O)NC4CC4)cnc3c2)c(OC)n1,12.8
23,CCOc1nc2c(N)ncnc2n1CC,7.36
24,NS(=O)(=O)c1ccc2c(c1)C1C=CCC1C(c1ccc(Br)cc1)N2 (stereo not drawn),8.71
25,CCCCCCCCCCCCCCCCCC[S+](CCC)c1ccccc1C(=O)OCC (stereo not drawn),21
26,C[C@H](CCC(=O)O)[C@H]1CC[C@H]2[C@@H]3C(=O)C[C@@H]4CC(=O)CC[C@]4(C)[C@H]3CC(=O)[C@]12C,-6.77
